A selection: hits, their analogues and other compounds. The true share with any hit is near 1.3%.
ALOX12 inh – Primary qHTS assay for inhibitors of human arachidonate 12S-lipoxygenase (ALOX12): Round 2 | Polyunsaturated fatty acid lipoxygenase ALOX12 (Homo sapiens), P18054 | purified 12hLO, xylenol orange hydroperoxide absorbance | hit rate 1.1% among 580,000 | AID 1671190, 2021 | Potency, µM (titrated, usually from 108 µM), hits mostly inhibitors
Target sequence (P18054 whole entry, looked up): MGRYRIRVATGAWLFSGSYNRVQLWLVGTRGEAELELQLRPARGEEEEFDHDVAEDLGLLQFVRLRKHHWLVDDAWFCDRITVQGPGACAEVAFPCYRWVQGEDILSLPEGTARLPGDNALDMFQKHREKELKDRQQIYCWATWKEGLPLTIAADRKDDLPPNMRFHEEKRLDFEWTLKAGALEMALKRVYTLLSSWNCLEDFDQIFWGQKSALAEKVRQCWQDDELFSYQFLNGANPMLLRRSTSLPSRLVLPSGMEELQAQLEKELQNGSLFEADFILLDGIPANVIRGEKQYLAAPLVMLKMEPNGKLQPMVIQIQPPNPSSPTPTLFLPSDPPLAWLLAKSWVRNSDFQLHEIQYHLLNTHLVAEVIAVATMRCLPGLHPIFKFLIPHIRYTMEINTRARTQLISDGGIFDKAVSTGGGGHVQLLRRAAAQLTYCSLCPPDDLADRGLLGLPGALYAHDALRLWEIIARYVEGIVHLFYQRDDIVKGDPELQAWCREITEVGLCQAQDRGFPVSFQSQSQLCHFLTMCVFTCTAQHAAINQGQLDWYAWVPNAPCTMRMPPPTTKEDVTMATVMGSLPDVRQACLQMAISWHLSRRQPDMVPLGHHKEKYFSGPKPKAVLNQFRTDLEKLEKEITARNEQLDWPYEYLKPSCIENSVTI
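Hydroperoxide product was detected by ferrous iron/xylenol orange as the 573 to 405 nm absorbance ratio. Arachidonic acid at 40 uM (final) was turned over for 30 min at room temperature by 150 nM human 12hLO, pH 7.0 Hepes buffer, after 15 min compound preincubation.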
TRPML1 blocker – qHTS for Inhibitors of the Human Mucolipin Transient Receptor Potential 1 (TRPML1) | hit rate 0.02% among 390,000 | TRPML1-inducible cells, Ca2+ dye fluorescence, FDSS; active compounds read low; inhibition of EC80 agonist-evoked calcium signal | Mucolipin-1 (Homo sapiens), Q9GZU1 | activity change, negative = inhibition, % (concentration not given with the values) | AID 624415, 2012; in the data active = activity change below about -50%; inconclusive = between about -30% and that limit;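 also: stimulus is agonist 54-4 at its EC80 concentration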
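Tet-induced TRPML1-DL cells loaded with Ca8 no-wash calcium dye were read kinetically on FDSS. Compound addition was followed by EC80 agonist 54-4 (4 uM final); inhibition was read over 110 s.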
TRPML1 agonist – qHTS for Agonists of the Human Mucolipin Transient Receptor Potential 1 (TRPML1); Mucolipin-1 (Homo sapiens), Q9GZU1; TRPML1-expressing cells, Ca2+ dye fluorescence, FDSS; activation, % (no concentration beside the values); hit rate 0.12% among 410,000; AID 624414, 2012; in the data active = activation above about 50%; inconclusive = mostly about 30% to 49%
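Tet-induced TRPML1-DL cells, 1,500 per well, cultured overnight, were loaded with a no-wash Ca2+ dye for 45–90 min. Calcium fluorescence was recorded on the FDSS for 110 s after compound addition, before the EC80 agonist (4 uM 54-4) was added.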
GRP78 ERSR act – qHTS for Inducers of the Endoplasmic Reticulum Stress Response (ERSR) in Human Glioma: qHTS | U87-MG GRP78 promoter luciferase reporter, 16 h | Potency, µM, most hits filed as activators | hit rate 0.02% among 420,000; also: series mostly up to about 76 µM; nearly all actives have a fitted effect of over 35% in size
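Stably transfected U87-MG glioma cells carrying a GRP78-based luciferase sensor; 16 h compound incubation. Luminescence end-point read 10 min after Bright-Glo addition at room temperature.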
Vif-A3F inh – qHTS for Inhibitors of Vif-A3F Interactions: qHTS. AID 602313, 2012. Potency, µM (top dose mostly 46.1 µM). HeLa A3F-eYFP + Vif (tagged APOBEC3F with the HIV-1 protein that degrades it), YFP fluorescence increase. hit rate 0.2% among 390,000; also: nearly all actives have a fitted effect of over 65% in size
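HeLa cells stably expressing A3F-eYFP plus Vif, plated and incubated overnight at 37 deg C, then exposed to compounds overnight at 37 deg C. Blocked degradation read as raised yellow fluorescence (Ex 488/Em 500-530).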
Vif-A3G inh – qHTS for Inhibitors of Vif-A3G Interactions: qHTS. DNA dC->dU-editing enzyme APOBEC-3G (Homo sapiens), Q9HC16. AID 602310, 2012. hit rate 0.076% among 410,000. HeLa A3G-eYFP + Vif (tagged APOBEC3G with the HIV-1 protein that degrades it), YFP fluorescence, overnight. Potency, µM (titrated, usually from 46.1 µM), usual class: inhibitors; also: nearly all actives have a fitted effect of over 60% in size
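HeLa cells stably expressing Vif and C-terminally eYFP-tagged A3G, seeded overnight at 37 deg C, then exposed to compound by pintool overnight at 37 deg C. Rise in yellow fluorescence (Ex 488/Em 500-530, Acumen) marks blocked Vif-driven A3G degradation.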
Each line names hits and unclear results; the compound was inactive in the other large screens. Unless noted, calls follow the shape of the dose curve; as a rule, active = well fitted curve in the direction sought with a large enough effect; inconclusive = small, poorly fitted or top-dose-only effect, or another doubt; inactive = no such curve, though single readings can be large; an effect the other way counts as inactive or inconclusive.

O=C(Cn1nnc(-c2cccc(F)c2)n1)N(Cc1cccs1)c1ccc2c(c1)OCCO2	none (no result: TRPML1 blocker, TRPML1 agonist, GRP78 ERSR act, Vif-A3F inh, Vif-A3G inh)
NC(=S)NN=C1c2ccccc2-c2ccccc21	ALOX12 inh 35µM, Vif-A3F inh inconclusive
COc1ccc(-c2cccc(CN3CCCC(C)(NC(C)=O)C3)c2)cc1OC (stereo not drawn)	none (no result: TRPML1 blocker, TRPML1 agonist, GRP78 ERSR act, Vif-A3F inh, Vif-A3G inh)
CC(=O)/C(N=Nc1ccc(C(=O)O)cc1[N+](=O)[O-])=C(\C)O	none
CCCCn1nnnc1CSc1nnc(-c2ccc(OC)cc2)n1-c1ccc(C)cc1	none (no result: TRPML1 blocker, TRPML1 agonist, GRP78 ERSR act, Vif-A3F inh, Vif-A3G inh)
C=CCNc1oc(/C=C/c2cccs2)nc1C#N	ALOX12 inh 17.8µM (no result: TRPML1 blocker, TRPML1 agonist, GRP78 ERSR act, Vif-A3F inh, Vif-A3G inh)
O=C(O/N=C1\CCS(=O)(=O)c2sccc21)c1c(F)cccc1F	none
CC(OC(=O)C1CCN(S(=O)(=O)c2ccc(C(C)(C)C)cc2)CC1)C(=O)N(C)C1CCCCC1 (stereo not drawn)	TRPML1 agonist 95
Clc1ccc(-c2ncc3ccccn23)cc1	ALOX12 inh inconclusive
O=C(c1cc2cc(Cl)ccc2[nH]1)N(Cc1ccccc1)Cc1ccco1	none (no result: TRPML1 blocker, TRPML1 agonist, GRP78 ERSR act, Vif-A3F inh, Vif-A3G inh)
CC(C)(C)c1ccc(C(=O)NC(=S)NCC2CCCO2)cc1 (stereo not drawn)	ALOX12 inh 7.9µM
CC(C)(C)C(=O)NC(=S)NNC(=O)c1sc2ccccc2c1Cl	TRPML1 agonist 71 (no result: ALOX12 inh)
CSc1ccc(/C=N/Nc2ccc(Cl)c(C(=O)O)c2)cc1	ALOX12 inh inconclusive
COc1ccnc(-c2nnc3ccc(N4CCN(C(=O)c5ccco5)CC4)nn23)c1	none (no result: TRPML1 blocker, TRPML1 agonist, GRP78 ERSR act, Vif-A3F inh, Vif-A3G inh)
COc1cc(NC2c3ccccc3C(=O)N2c2ccccc2C)cc(OC)c1OC (stereo not drawn)	none (no result: TRPML1 blocker, TRPML1 agonist, GRP78 ERSR act, Vif-A3F inh, Vif-A3G inh)
O=C1Nc2cc(C(=O)NCCN3CCCCCC3)ccc2S/C1=C/c1ccccc1F	ALOX12 inh 28µM
CC(=O)NC1(C)CCN(Cc2cccc(-c3cccc(Cl)c3)c2)C1 (stereo not drawn)	ALOX12 inh 40µM (no result: TRPML1 blocker, TRPML1 agonist, GRP78 ERSR act, Vif-A3F inh, Vif-A3G inh)
COCCNc1nc(-c2ccc(N3CCCC3=O)cc2)cs1	ALOX12 inh 11.2µM (no result: TRPML1 blocker, TRPML1 agonist, GRP78 ERSR act, Vif-A3F inh, Vif-A3G inh)
O=C(Nc1cccc(C(F)(F)F)c1)O[C@@H]1CO[C@H]2[C@@H]1OC[C@@H]2NC(=S)NC1CCCCC1	ALOX12 inh 45µM (no result: TRPML1 blocker, TRPML1 agonist, GRP78 ERSR act, Vif-A3F inh, Vif-A3G inh)
Clc1ccccc1-c1ncc2ccccn12	ALOX12 inh 22µM
COc1ccccc1Cc1c(C(C)(C)C)nc2c3ccccc3ccn12	ALOX12 inh 28µM (no result: Vif-A3F inh)
COc1cc(-c2csc(NC3CC3)n2)ccc1OC(F)F	ALOX12 inh 25.1µM (no result: TRPML1 blocker, TRPML1 agonist, GRP78 ERSR act, Vif-A3F inh, Vif-A3G inh)
O=C(c1ccccc1F)N1CCc2nc(C3CC3)nc(-c3ccc(Cl)cc3)c2C1	ALOX12 inh 45µM (no result: TRPML1 blocker, TRPML1 agonist, GRP78 ERSR act, Vif-A3F inh, Vif-A3G inh)
CC1=Nc2cc(C(=O)O)ccc2Sc2ccc(Br)cc21	ALOX12 inh 45µM
COc1ccc(NC(=O)Nc2cccs2)cc1Cl	ALOX12 inh 39.8µM
COc1ccc(C(=O)NC(=S)NNC(=O)c2ccccc2C)cc1	ALOX12 inh 45µM, GRP78 ERSR act inconclusive
CCCCc1ccc(C#Cc2ccc(OCC)cc2)cc1	none (no result: TRPML1 blocker, TRPML1 agonist, GRP78 ERSR act, Vif-A3F inh, Vif-A3G inh)
O=c1c(N2CCc3ccccc3C2)csc2ccc(Cl)cc12	none
CCN1CCN(C(CC(C)C)c2nnnn2CS(=O)(=O)c2ccc(C)cc2)CC1 (stereo not drawn)	ALOX12 inh 7.1µM
FC(F)(F)c1ccccc1Cc1c(-c2ccco2)nc2ccc(Br)cn12	ALOX12 inh 35µM (no result: TRPML1 blocker, Vif-A3F inh)
Cc1ccc(N/N=C/c2ccc(Cl)c(Cl)c2)cc1	ALOX12 inh 15.8µM (no result: TRPML1 blocker, TRPML1 agonist, GRP78 ERSR act, Vif-A3F inh, Vif-A3G inh)
Cc1onc(-c2ccccc2)c1-c1nnc(CN2CCC(C(=O)N3CCCCCC3)CC2)o1	none (no result: TRPML1 blocker, TRPML1 agonist, GRP78 ERSR act, Vif-A3F inh, Vif-A3G inh)
CCC(=O)Nc1ccc2oc(-c3cc(F)c(F)cc3Cl)nc2c1	none (no result: TRPML1 blocker, TRPML1 agonist, GRP78 ERSR act, Vif-A3F inh, Vif-A3G inh)
CCOc1ccc2nc(NC(=O)c3nc(SC(C)C)ncc3Cl)sc2c1	ALOX12 inh inconclusive, Vif-A3F inh 5µM
